Data on ten molecules can be found in PubChem BioAssay.

Structures are written as SMILES. Records with an inconclusive call do not appear. Calls of active or inactive are those of the source.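 How the source made its calls, unless noted: active means inhibition over a set limit, the all-compound mean plus 3 SD, in both replicate runs; inconclusive means over that limit in just one replicate run; inactive means at or under that limit in both runs.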

A short description of test [1]: reducers of endogenous Her2 protein level, primary screen, SKBR3 breast tumor cells, AlphaScreen, ATP viability (AID 461;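 active means Her2 level under about 52% in both replicate screens, with viability over 70% of control, limit read from the data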;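 on Her2 level: lower value means less Her2 protein in the cells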;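 on viability: percent of carrier control wells set as 100% viability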). Particulars: 18-24 h, measured here: SKBR3 viability, ATP luminescence, at 10 µM.
In test [2] the target is Receptor tyrosine-protein kinase erbB-2 (Homo sapiens) (UniProt P04626). The test is described as above. Particulars: 18-24 h, at 10 µM, stronger effect = lower value.
Test [3] is described as follows: SK-BR-3 cell growth inhibitors, pilot screen, 24 h, human (AID 572;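 active means viability at or below 10% of carrier control in both of two separate runs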;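 further: compound exposure lasted between 18 and 24 h rather than exactly 24 h; 100% = carrier-treated control wells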). To be noted: SK-BR-3 viability, CellTiter-Glo luminescence, at 10 µM, stronger effect = lower value.
Test [4] in a line: HUVEC growth inhibition – cell-based, human, primary screen (AID 575;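 active means viability at or below 30% in both replicate assays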;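 further: 100% = median of untreated cell wells with 0.1% DMSO on each plate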). To be noted: HUVEC proliferation, CellTiter-Glo luminescence, 72 h; at 10 µM; stronger effect = lower value.
Test [5] in a line: growth inhibitors of H69AR lung tumor, primary screen, human, duplicate replicates (AID 580;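 active means viability at or under a set limit in both replicates, limit being median viability minus 3 SD, cut at about 48% in these data, passing the limit was not always enough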;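 further: 100% = mean luminescence of untreated wells and 0% = no signal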). Particulars: H69AR lung tumor cells viability, ATP luminescence, 72 h; at 10 µM; stronger effect = lower value.
A short description of test [6]: reversal of MRP1-mediated doxorubicin resistance, pilot screen, H69AR cells, doxorubicin co-treatment (AID 601;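 active means viability loss from added drug above about 55%, and viability with drug at most 40%, in both replicates, limit read from the data, passing the limit was not always enough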). Particulars: CellTiter-Glo, 72 h, at 10 µM; for differential viability (reversal): stronger effect = higher value.
The nature of test [7]: 384-well plate pilot, post-Golgi transport modulator project, inhibition of yeast transport mutant growth (AID 636; in the data active means inhibition above about 31%). Particulars: absorbance 615 nm, about 18 h, stronger effect = higher value.
Test [8] can be described thus: growth suppression of yeast trafficking mutant, preliminary HTS, modulators of trafficking downstream of Golgi apparatus project, 1536-format plate, OD 615 nm (AID 637; in the data active means inhibition above about 30%). To be noted: yeast transport mutant growth, absorbance 615 nm, 18 h; stronger effect = higher value.
Test [9] in a line: OD615 S. cerevisiae growth inhibition, permissive medium, pilot counter-assay, permissive growth control for S. cerevisiae lifespan shortening project (AID 705;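 active means growth inhibition above 25% in both replicates, a cutoff set 3 SD above the mean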). To be noted: OD615, 24 h, at 10 µM, stronger effect = higher value.
Test [10] can be described thus: Restrictive medium S. cerevisiae growth inhibition, OD615, pilot screen of yeast lifespan reduction project, restrictive growth control (AID 706;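 active means growth inhibition above a set limit, 3 SD over mean compound inhibition, in both replicates, cut at about 43% in these data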;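 further: modified DeaD lifespan yeast strain shifted to restrictive glucose medium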). Particulars: OD615, 48 h, at 10 µM, stronger effect = higher value.
Test [11] is described as follows: viability gain of MRP-1-high H69AR cells under doxorubicin, pilot screen, MRP-1 activator project, CellTiter-Glo, duplicate (AID 807;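 active means viability increase at or above a cutoff of the median across tested compounds plus 3 SD, cut at about 8.5% in these data, passing the limit was not always enough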;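 further: compound pretreatment 18-22 h then 72 h combined with doxorubicin; 0% = doxorubicin alone and 100% = vehicle without doxorubicin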). Particulars: H69AR viability with doxorubicin, CellTiter-Glo luminescence; at 10 µM; stronger effect = higher value.
Test [12] is described as follows: growth suppression of beta-catenin knockout HCT116, pilot screen, human colon tumor cells (AID 823;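 active means cell viability at or below a set limit in both duplicate runs, the limit being the all-compound median minus 4 SD, cut at about 23% in these data, passing the limit was not always enough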;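 further: 0% = wells killed by 20 µM Hyamine and 100% = untreated DMSO cell wells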). Particulars: CellTiter-Glo, 60 h, at 10 µM, stronger effect = lower value.
The nature of test [13]: growth suppression of PTEN-deleted HCT116, pilot screen, cell-based, HCT116 clonal line, CellTiter-Glo (AID 824;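 active means viability at or below 27.92% in each of two runs, the all-compound median minus 4 SD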;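 further: 0% = 20 µM Hyamine control and 100% = vehicle cell control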). To be noted: 60 h, at 10 µM, stronger effect = lower value.
Test [14] is described as follows: inhibitors of the yeast RAM network, pilot screen, dse1pr::URA3 reporter, 5-FOA selection (AID 869).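 Further: 0% = DMSO wells with no growth and 100% = 10 µM 1-NA-PP1 with full growth; RAM network block rescues cells from 5-FOA so hits raise OD615 growth.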 Particulars: S. cerevisiae dse1pr::URA3 5-FOA growth, OD615, 2 d; at 10 µM; stronger effect = higher value; strain carries analog-sensitive mutant Cbk1 kinase.
Test [15] is described as follows: RAM signaling pathway blockade in yeast – S. cerevisiae, Pdr1DBD-CYC8 efflux-inhibited sensitized strain, primary screen (AID 1298;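 active means RAM network inhibition above 8.4% in each of two replicates, 3 SD over the compound average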;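 further: 0% = DMSO untreated cells without growth and 100% = 10 µM 1-NA-PP1 full growth; higher means more yeast growth rescued from 5-FOA killing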). Particulars: S. cerevisiae cbk1-as DSE1-URA3 strain, 5-FOA growth OD615, 2 d; at 50 µM; stronger effect = higher value.
The mark [16] stands for this setting: H69AR cells + 2 uM doxorubicin, measured here: viability with 2 uM doxorubicin, stronger effect = lower value.
[17] abbreviates: H69AR cells, compound alone cytotoxicity.

Sequence of Receptor tyrosine-protein kinase erbB-2 (Homo sapiens) (P04626 whole entry, looked up): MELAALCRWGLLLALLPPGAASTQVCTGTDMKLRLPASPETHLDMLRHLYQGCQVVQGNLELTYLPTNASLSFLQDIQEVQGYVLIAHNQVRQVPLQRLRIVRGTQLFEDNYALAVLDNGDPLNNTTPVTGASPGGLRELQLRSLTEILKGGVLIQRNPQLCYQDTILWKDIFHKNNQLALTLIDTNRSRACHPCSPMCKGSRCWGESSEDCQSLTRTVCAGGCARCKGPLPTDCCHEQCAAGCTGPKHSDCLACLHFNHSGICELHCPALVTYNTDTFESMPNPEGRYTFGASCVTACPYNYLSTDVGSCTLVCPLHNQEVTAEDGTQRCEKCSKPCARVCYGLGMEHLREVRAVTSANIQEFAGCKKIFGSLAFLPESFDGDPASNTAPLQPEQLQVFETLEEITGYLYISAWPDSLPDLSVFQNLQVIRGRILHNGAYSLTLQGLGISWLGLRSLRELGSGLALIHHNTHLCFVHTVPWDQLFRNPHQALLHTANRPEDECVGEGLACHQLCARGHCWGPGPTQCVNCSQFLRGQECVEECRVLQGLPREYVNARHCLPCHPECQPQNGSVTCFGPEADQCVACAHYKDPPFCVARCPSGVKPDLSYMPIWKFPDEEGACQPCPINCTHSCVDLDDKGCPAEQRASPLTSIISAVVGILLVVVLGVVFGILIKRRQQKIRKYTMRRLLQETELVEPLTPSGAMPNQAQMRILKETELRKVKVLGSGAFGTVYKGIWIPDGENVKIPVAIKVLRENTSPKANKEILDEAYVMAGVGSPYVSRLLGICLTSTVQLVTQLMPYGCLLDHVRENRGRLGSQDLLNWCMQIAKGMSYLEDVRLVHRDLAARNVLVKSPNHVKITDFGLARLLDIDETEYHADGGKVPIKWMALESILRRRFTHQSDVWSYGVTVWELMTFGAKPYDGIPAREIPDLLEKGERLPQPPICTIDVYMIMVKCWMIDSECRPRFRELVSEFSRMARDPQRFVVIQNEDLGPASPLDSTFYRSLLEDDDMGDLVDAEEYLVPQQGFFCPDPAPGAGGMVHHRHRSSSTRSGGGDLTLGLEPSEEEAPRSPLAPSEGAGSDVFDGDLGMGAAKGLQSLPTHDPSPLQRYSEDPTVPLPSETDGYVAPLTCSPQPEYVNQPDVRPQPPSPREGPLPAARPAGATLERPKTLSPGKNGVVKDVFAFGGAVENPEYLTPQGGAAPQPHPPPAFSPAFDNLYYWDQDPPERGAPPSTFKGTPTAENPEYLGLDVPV

Turning to `CCOC(=O)c1ccccc1NC(=O)c1ccc2c(=O)n3c(nc2c1)CCCCC3`, the viability in test [1] is 87.5%; in test [3] it was 87.5% (inactive); in [4], 84.9% (inactive); in test [5], 84.4% (inactive); in test [6] (setting [16]), 93.5%; in test [6] (setting [17]), 84.4%. Also, the viability is 82.5% (inactive) in [12] and 81.2% (inactive) in test [13]. The Her2 level in [2] was 84.5% (inactive). Moreover, the differential viability (reversal) in test [6] (H69AR cells + 2 uM doxorubicin) was -9.15% (inactive). Further, the inhibition was -4.53% (inactive) in test [7], 0.67% (inactive) in [8] and 1.7% (inactive) in test [14]. Also, the growth inhibition in [9] is -5.51% (inactive); in [10], -0.78% (inactive). Also, the viability increase in [11] is -1.73% (inactive). The RAM network inhibition in test [15] is 18.8% (active).

Consider `O=C(COC(=O)C1CC2C=CC1C2)Nc1ccc2c(c1)OC(F)(F)O2` (stereo not given), for which the viability in test [1] was 119%; in [3], 119% (inactive); in test [4], 84.2% (inactive); in test [5] it was 94.3% (inactive); in [6] (setting [16]) it was 95.5%; in test [6] (setting [17]), 94.3%. Also, the viability was 89.2% (inactive) in test [12] and 96.2% (inactive) in test [13]. Further, the Her2 level in [2] is 89.5% (inactive). In test [6] (H69AR cells + 2 uM doxorubicin), the differential viability (reversal) was -1.17% (inactive). Also, the inhibition in test [7] is -1.95% (inactive); in test [8] it was -0.49% (inactive); in test [14], 1.08% (inactive). Moreover, the results for the growth inhibition in test [9] and in [10] were -9.33% (inactive) and 3.8% (inactive), respectively. Also, in test [11], the viability increase is 3.74% (inactive). Also, in test [15], the RAM network inhibition was -2.17% (inactive).

For `CCCCN(C)C(=O)c1cn(C)c2ccc(S(=O)(=O)N(C)C)cc2c1=O`, the viability is 96% in [1]; 96% (inactive) in [3]; 102% (inactive) in [4]; 102% (inactive) in test [5]; 95.5% in test [6] (setting [16]); 102% in test [6] (setting [17]). The viability was 100% (inactive) in test [12] and 108% (inactive) in [13]. For the same molecule, the Her2 level in [2] is 102% (inactive). Besides, the differential viability (reversal) in test [6] (H69AR cells + 2 uM doxorubicin) is 6.23% (inactive). The inhibition in [7] was 0.13% (inactive); in [8], -4.5% (inactive); in test [14], 0.805% (inactive). Besides, the growth inhibition was -3.25% (inactive) in test [9] and 3.02% (inactive) in test [10]. Further, the viability increase in [11] was 0.32% (inactive). Also, the RAM network inhibition in test [15] was 2.99% (inactive).

`N#CCCN1CCN(S(=O)(=O)c2ccc(S(=O)(=O)NC3CCCC3)cc2)CC1`: the viability in [1] was 88.5%; in test [3] it was 88.5% (inactive); in test [4] it was 99.3% (inactive); in test [5] it was 107% (inactive); in [6] (setting [16]), 73.1%; in test [6] (setting [17]) it was 107%. Besides, the viability in test [12] is 101% (inactive); in [13], 100% (inactive). Also, the Her2 level in [2] is 124% (inactive). Further, the differential viability (reversal) in [6] (H69AR cells + 2 uM doxorubicin) was 33.5% (inactive). In addition, the inhibition in test [7] was -3.46% (inactive); in test [8], -8% (inactive); in test [14], 2.69% (inactive). For the same molecule, the growth inhibition in [9] is -9.39% (inactive); in [10], -4.06% (inactive). Moreover, in [11], the viability increase is -0.87% (inactive). In addition, the RAM network inhibition in [15] is 3.21% (inactive).

In the case of `O=C(CSc1nnnn1-c1ccccc1Cl)Nc1ccc2c(c1)OCCO2`, the viability is 91.5% in [1]; 91.5% (inactive) in [3]; 101% (inactive) in test [4]; 77.2% (inactive) in test [5]; 85.2% in test [6] (setting [16]); 77.2% in test [6] (setting [17]). Moreover, the viability is 99.4% (inactive) in [12] and 87.5% (inactive) in test [13]. The Her2 level in test [2] was 96% (inactive). The differential viability (reversal) in [6] (H69AR cells + 2 uM doxorubicin) was -7.98% (inactive). Further, the values for the inhibition in test [7], in test [8] and in [14] were -0.4% (inactive), 4.33% (inactive) and 2.22% (inactive), respectively. Moreover, the results for the growth inhibition in [9] and in test [10] were 1.69% (inactive) and 3.15% (inactive), respectively. In addition, the viability increase in [11] is 1.44% (inactive). In addition, the RAM network inhibition in [15] was 5.58% (inactive).

As for `CCOc1ccccc1N(CC(=O)N1CCCCCC1)S(C)(=O)=O`, the viability in test [1] was 99%; in test [3], 99% (inactive); in [4] it was 97.5% (inactive); in test [5], 99.8% (inactive); in [6] (setting [16]) it was 89.5%; in [6] (setting [17]), 99.8%. Moreover, the results for the viability in test [12] and in test [13] were 91.1% (inactive) and 99.4% (inactive), respectively. The Her2 level in [2] was 97% (inactive). The differential viability (reversal) in [6] (H69AR cells + 2 uM doxorubicin) was 10.3% (inactive). The figures for the inhibition in test [7], in test [8] and in test [14] were -1.3% (inactive), 1.15% (inactive) and 0.65% (inactive), respectively. Also, the growth inhibition in test [9] was -4.37% (inactive); in test [10], -10.9% (inactive). Besides, in [11], the viability increase is -1.33% (inactive). The RAM network inhibition in test [15] was 3.99% (inactive).

For the molecule `CC1CCCN(C(=O)C23CCC(C)(C(=O)C2)C3(C)C)C1` (stereo not given), the viability in test [1] is 99%; in [3] it was 99% (inactive); in test [4], 103% (inactive); in test [5], 108% (inactive); in test [6] (setting [16]), 92.6%; in [6] (setting [17]) it was 108%. The viability in [12] is 97.7% (inactive); in [13], 102% (inactive). The Her2 level in test [2] is 92% (inactive). In [6] (H69AR cells + 2 uM doxorubicin), the differential viability (reversal) is 15.3% (inactive). Also, the inhibition in test [7] is -2.43% (inactive); in [8], -3.17% (inactive); in [14], -0.565% (inactive). For the same molecule, the growth inhibition in test [9] is -7.46% (inactive); in test [10], -8.69% (inactive). For the same molecule, the viability increase in test [11] was -2.08% (inactive). The RAM network inhibition in test [15] is 4.55% (inactive).

For the molecule `Cc1ccccc1Cn1cc(/C=N/n2cnnc2)c2ccccc21`, the viability was 100% in test [1]; 100% (inactive) in test [3]; 68.7% (inactive) in [4]; 95.4% (inactive) in [5]; 82% in test [6] (setting [16]); 95.4% in test [6] (setting [17]). Moreover, the viability is 67.8% (inactive) in test [12] and 61.6% (inactive) in test [13]. Further, the Her2 level in test [2] is 99.5% (inactive). Besides, the differential viability (reversal) in [6] (H69AR cells + 2 uM doxorubicin) was 13.3% (inactive). Also, the inhibition in test [7] is -2.6% (inactive); in [8], 4.83% (inactive); in test [14], 1% (inactive). Also, the figures for the growth inhibition in test [9] and in [10] were 7.88% (inactive) and 23.3% (inactive), respectively. Further, in test [11], the viability increase was -4.78% (inactive). Moreover, in test [15], the RAM network inhibition is -0.25% (inactive).

As for `O=C(NCc1ccccc1)C1CCN(S(=O)(=O)c2cccc3cccnc23)CC1`, the viability was 96.5% in [1]; 96.5% (inactive) in test [3]; 99% (inactive) in test [4]; 98.2% (inactive) in test [5]; 95.4% in test [6] (setting [16]); 98.2% in test [6] (setting [17]). The viability in [12] is 99.2% (inactive); in [13], 96.3% (inactive). In test [2], the Her2 level was 104% (inactive). Further, the differential viability (reversal) in test [6] (H69AR cells + 2 uM doxorubicin) is 2.76% (inactive). Also, the inhibition in test [7] is 0.67% (inactive); in test [8], -2.79% (inactive); in test [14], 1.52% (inactive). Also, the growth inhibition in [9] is 0.255% (inactive); in test [10] it was -4.87% (inactive). In test [11], the viability increase is -2.29% (inactive). For the same molecule, the RAM network inhibition in test [15] is -0.57% (inactive).

As for `CCOc1cc(C2CC(=O)N3CN(C4CCCCC4)CSC3=C2C#N)ccc1O` (stereo not given), the viability in test [1] is 85%; in test [3], 85% (inactive); in test [4], 113% (inactive); in test [5] it was 87.3% (inactive); in test [6] (setting [16]) it was 101%; in test [6] (setting [17]), 87.3%. In addition, the figures for the viability in test [12] and in [13] were 105% (inactive) and 95.1% (inactive), respectively. For the same molecule, the Her2 level in [2] is 108% (inactive). Moreover, the differential viability (reversal) in [6] (H69AR cells + 2 uM doxorubicin) is -13.7% (inactive). The inhibition is 1.92% (inactive) in [7], 2% (inactive) in test [8] and 0.17% (inactive) in [14]. Moreover, the growth inhibition in test [9] is 41.6% (active); in test [10], 76% (active). In test [11], the viability increase was -4.1% (inactive). The RAM network inhibition in test [15] is 2.85% (inactive).
